Giardia FBPA inh: Giardia lamblia aldolase inhibition; A8B2U2; purified Giardia FBPA; Potency, µM (titrated, usually from 59.6 µM), usual class: inhibitors; 0.71% of 290,000 active; AID 2451; further: nearly all actives have a fitted effect of over 55% in size
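40 nM FBPA preincubated 10 min at RT with compound (up to 57.5 uM final), then substrate plus GAPDH/TPI/NAD/arsenate coupling and diaphorase/resazurin added. Fluorescence read after 20 min at RT, 525/598 nm.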
Tb PYK inh: inhibitors of Trypanosoma brucei pyruvate kinase; Q57TT1; TbPYK enzyme, Kinase-Glo Plus ATP luminescence, 45 min; Potency, µM (titrated, usually from 76.8 µM), most hits filed as inhibitors; 0.12% of 410,000 active; AID 624173; further: nearly all actives have a fitted effect of over 50% in size
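Luminescent Kinase-Glo Plus end-point after 45 min room-temperature reaction of T. brucei pyruvate kinase started with 130 uM ADP (final). Buffer TEA 50 mM pH 7.2 with KCl, MgCl2, BSA, Tween-20; titration-based qHTS with fitted concentration-effect curves.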
Cycloheximide cs: counter-screen for Shiga toxin inhibitors: cycloheximide protein synthesis inhibition; AID 2314; cell reporter, cycloheximide protein synthesis inhibition counterscreen; 12% of 300,000 active; max response, %; in the data active means max response mostly above about 13%, no sharp cut-off; inactive means mostly below about 14%; further: read at 38.3 µM for the half of the compounds with a filed dose
Shiga toxin inh: Shiga toxin inhibition; 9.2% of 290,000 active; Vero cells, Shiga toxin protein synthesis inhibition reporter; inhibition, % at 38.7 µM; in the data active means inhibition mostly above about 28%, no sharp cut-off; inactive means mostly below about 43%
LmPK inhibitor: LmPK (Leishmania mexicana) enzyme inhibition; Potency, µM (series often up to 57.5 µM), usual class: inhibitors; Q27686; 0.37% of 290,000 active; purified LmPK, Kinase-Glo ATP luminescence, 1 h
Target sequence (Q27686 whole entry, looked up): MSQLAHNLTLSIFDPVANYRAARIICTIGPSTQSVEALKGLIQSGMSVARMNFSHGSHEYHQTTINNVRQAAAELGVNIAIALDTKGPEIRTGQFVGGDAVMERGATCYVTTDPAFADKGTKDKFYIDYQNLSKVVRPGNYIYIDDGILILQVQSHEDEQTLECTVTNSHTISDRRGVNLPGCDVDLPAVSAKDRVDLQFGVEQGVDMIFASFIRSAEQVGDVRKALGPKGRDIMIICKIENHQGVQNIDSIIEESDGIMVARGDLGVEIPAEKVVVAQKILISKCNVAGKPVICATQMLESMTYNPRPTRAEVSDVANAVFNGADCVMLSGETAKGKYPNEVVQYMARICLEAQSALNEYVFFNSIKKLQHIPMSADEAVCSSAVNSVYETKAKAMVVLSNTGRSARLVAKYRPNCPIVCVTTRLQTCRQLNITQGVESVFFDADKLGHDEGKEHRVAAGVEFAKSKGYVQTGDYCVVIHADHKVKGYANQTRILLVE
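Purified LmPK (0.1 nM) with 0.5 mM PEP and 0.1 mM ADP in imidazole buffer pH 7.2 with MgCl2/KCl, 1 h at room temperature. ATP formed was read by luciferase luminescence and normalized to no-enzyme and uninhibited controls.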
Sm TGR block: blocks Schistosoma mansoni thioredoxin glutathione reductase | purified TGR, DTNB reduction, TNB absorbance 405 nm | Potency, µM (series often up to 114 µM), actives largely listed as inhibitors | 3% of 360,000 active; further: nearly all actives have a fitted effect of over 60% in size
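Kinetic colorimetric format: TGR-catalysed, NADPH-driven DTNB reduction monitored via TNB absorbance. Enzyme dispensed at 20 nM; compound exposure 15 min at room temperature before reaction start.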
Hits are given with their value; 0 = inactive; ? = inconclusive; - = no result shown; + = active, no number; [ ] = another dose, or the depositor's remark. Many of the other results were omitted from the sample, so hits are more common in it than they were. Unless noted, the call rests on the fitted dose curve; in most records, active means well fitted curve in the direction sought with a large enough effect; inconclusive means small, poorly fitted or top-dose-only effect, or another doubt; inactive means no such curve, though single readings can be large; an effect the other way counts as inactive or inconclusive.

SMILES | Giardia FBPA inh | Tb PYK inh | Cycloheximide cs | Shiga toxin inh | LmPK inhibitor | Sm TGR block
CCOc1ccccc1CNc1ncnc2ccc(-c3c(C)noc3C)cc12 | 0 | 0 | 30.1 | 0 | - | ?
CC(C)(C)c1ccc(Oc2ccc(N)cn2)cc1 | 0 | 0 | 0 | 0 | 0 | 12.6µM
COc1ccc(N=C2NC(=O)/C(=C/c3ccco3)S2)cc1 | 0 | 0 | 36 | 0 | 0 | 32µM
CC[N+](C)(C)CC/C=C1/c2ccccc2Sc2ccc(Cl)cc21 | 0 | 0 | 0 | 0 | 0 | 0
Cc1cc(Cl)ccc1NC(=O)C1CCN(c2nnc(-n3c(C)ccc3C)s2)CC1 | - | 0 | - | - | - | 0
CC(C)(C)c1cc(NC(=O)c2cccs2)no1 | - | 0 | - | - | - | -
N#Cc1c(N2CCOCC2)nsc1-c1ccccc1 | 0 | 0 | 40 | 75 | 0 | 0
Cc1ccnc(NC(=O)c2cccs2)c1 | 0 | 0 | 38 | 0 | ? | 0
N#CCC(=O)N/N=C/c1cc([N+](=O)[O-])ccc1N1CCCC1 | 0 | 0 | 0 | 46.7 | 0 | 0
CCCN1CCN(c2ncc3c(n2)CCN(Cc2ccc(OC)c(OC)c2OC)C3)CC1 | - | 0 | - | - | - | 0
CN(C)c1ccc(N=Cc2cccn2C)cc1 | 0 | 0 | 85.4 | 107.4 | 0 | ?
Fc1ccc(CSc2nc3ncccc3[nH]2)cc1 | 0 | 0 | 29.6 | 71.1 | 0 | 0
O=C(O)CNC(=O)[C@@H](CS)Cc1ccccc1 | 0 | - | - | - | - | -
CC(=O)NC1=NN(C(C)=O)C(c2cccc([N+](=O)[O-])c2)S1 (centres undefined) | 0 | 0 | 0 | 0 | 0 | 0
CCCCCCn1c(=O)c(C(=O)Nc2ncccc2C)c(O)c2ccccc21 | 0 | 0 | 0 | 0 | 0 | 0
O=C(NCCO)C(=O)NCC1OCCCN1S(=O)(=O)c1cc(F)ccc1F (centres undefined) | - | 0 | 0 | 0 | 0 | 0
Cc1ccc(-c2nn(-c3ccccc3)cc2C=O)o1 | 0 | 0 | 50.9 | 112.5 | 0 | 12.6µM
COc1cc(OC)c(OC)cc1CNCc1ccco1 | 0 | 0 | 0 | 0 | 0 | 0
O=[N+]([O-])c1ccc(CNCc2cc(Cl)ccc2O)cc1 | - | 0 | - | - | - | 0
Cc1ccc(-n2ncc3c2CCCC3NC(=O)c2ccoc2)cc1C (centres undefined) | 0 | 0 | 0 | 0 | 0 | 0
O=C(COc1ccc2c(c1)OCO2)Nc1cccc(F)c1 | 0 | 0 | 35 | 101 | 0 | 0
O=C(NCc1cccs1)[C@@H]1CSC2c3ccccc3C(=O)N21 (some centres undefined) | 0 | 0 | 0 | 0 | 0 | 0
O=C(Nc1cccc(Cl)c1)NC1CC2CCC(C1)N2Cc1ccco1 (centres undefined) | 0 | 0 | 0 | 0 | 0 | 0
CSc1ccc(/C=N/N2CCN(c3ccccc3)CC2)cc1 | 0 | 0 | 0 | 0 | 0 | 0
O=C(O)c1cccc(Cn2c(Cl)c(/C=N/Nc3ccccc3)sc2=O)c1 | 0 | 0 | 0 | 0 | 0 | 3.5µM
SMILES | Giardia FBPA inh | Tb PYK inh | Cycloheximide cs | Shiga toxin inh | LmPK inhibitor | Sm TGR block
CCc1ccc(-c2nn(Cc3ccccc3)cc2C=O)cc1 | 0 | 0 | 50.0 | 90.3 | 0 | 0
Cc1[nH]c2ccccc2c1C(=O)C(=O)N1CCCc2ccccc21 | 0 | 0 | 50 | 64 | 0 | 0
CCc1c(C(=O)N/N=C/c2ccsc2)csc1C | 0 | 0 | 39 | + | 0 | 0
O=C(CN1C(=O)c2cccnc2Oc2ccc(Cl)cc21)NCCCN1CCCCC1 | - | 0[15.4 µM] | - | - | - | 0
COc1ccc(S(=O)(=O)NCC(c2ccco2)S(=O)(=O)c2ccc(C)cc2)cc1C (centres undefined) | - | 0 | - | - | - | 0.79µM
O=C(Cc1ccccc1)c1c[nH]c(C(=O)NCCCN2CCOCC2)c1 | 0 | 0 | 0 | 0 | 0 | 0
Cc1nc([N+](=O)[O-])c(Sc2nc3ccccc3n2C)n1Cc1ccccc1 | 0 | 0 | 0 | 0 | 0 | 8.9µM
COc1ccc(NC(=O)c2cc(-c3ccccc3Cl)no2)cc1 | 0 | 0 | 32 | 69 | 0 | 0
COCCCNC(=O)c1sc2nc(C)c(C(=O)Nc3ccc(C)cc3C)c(-c3ccccc3Cl)c2c1N | - | 0 | - | - | - | 0
O=C(Cc1ccccc1)NC1CCN(Cc2ccccc2)CC1 | 0 | 0 | 0 | 0 | 0 | 0
CCCSc1cc(OC)c(CCN)cc1OC | - | 0 | - | - | - | -
O=C1C=CC(O)(c2cc(=O)c3c(O)cc(O)cc3o2)C=C1 | 0 | 0 | 45 | 93 | 0 | 35µM
Cc1ccc(S(=O)(=O)ON=C2CCN(S(=O)(=O)c3ccccc3)CC2)cc1 | 0 | 0 | 0 | 0 | 0 | 0
CCOC(=O)c1ccc(Cn2cnc3ccccc3c2=O)cc1 | 0 | ? | 0 | 0 | 0 | 0
CC(=O)c1cccc(NC(=O)CCC2CCCC2)c1 | 0 | 0 | 25 | 0 | 0 | 0
CSc1ccc(CNc2ccc(C)cc2)cc1 | 0 | 0 | 36 | 80 | 0 | 0
CCc1ccc(NC(=O)CSc2nc(N)c(NC(=O)c3ccc(F)c(F)c3)c(=O)[nH]2)cc1 | 0 | 0 | 17.0 | 24.9 | 0 | 0
Cc1ccc(CNC(=O)Nc2cccc(C)c2)cc1 | 0 | 0 | 37 | 75 | 0 | 0
Cc1cccc(NC(=O)CN2C(=O)CCc3ccccc32)c1C | - | 0 | - | - | - | 0
CCN(CC)CCOC(=O)c1ccc(NC(=O)CCn2c(=O)oc3ccccc32)cc1 | - | 0 | - | - | - | 0
COc1ccc(CCNC(=O)C2=COCCO2)cc1 | 0 | 0 | 24.4 | 65.7 | 0 | 0
COC(=O)CN1C(=O)CSc2ccc(S(=O)(=O)Nc3ccc(C)c(Cl)c3)cc21 | - | 0 | - | - | - | 0
COc1cccc(N=Nc2ccc3ccccc3c2O)c1 | ? | 0 | 40 | 58 | 0 | 0
CC1CCCN(C(=O)c2cc3c(=O)n4ccccc4nc3s2)C1 (centres undefined) | 0 | 0 | 34 | 78 | 0 | 0
Cc1occc1C(=O)NNC(=O)Nc1ccc(F)cc1F | 0 | 0 | 0 | 0 | 0 | ?
COC(=O)c1cc(-c2cccc(OC)c2)on1 | 0 | 0 | 0 | 0 | 0 | 0
